Experimental findings from PubChem BioAssay (Tox21) are described below.

A number with no mark means an inactive call. Records with an inconclusive call do not appear. Active and inactive are the calls of the source. Unless noted, calls follow the shape of the dose curve; as a rule, active = well fitted curve in the direction sought with a large enough effect in the repeat runs; inconclusive = weak or mixed curves; inactive = no such curve, though single readings can be large; an effect the other way counts as inactive or inconclusive.

Assay [1] in a line: qHTS assay to identify small molecule antagonists of the sonic hedgehog signaling (Shh) pathway (AID 1259369; calls by dose curve; also: nearly all actives have a fitted effect of over 45% in size; also: potency is read from the fitted curve at half-maximal effect). An outline of the steps: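 Read-out is luminescence from a firefly luciferase gene controlled by the Gli1 response element, in 3T3Gli1-Luc cells pre-incubated 4hr then exposed to compounds and conditioned medium for 24hr.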
A short description of assay [2]: qHTS assay to identify small molecule agonists of the androgen receptor (AR) signaling pathway in the presence of an antagonist - cell viability counter screen (AID 1259379).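 Also: MDA-kb2 human breast cancer cells carrying an MMTV luciferase reporter; series mostly up to about 92 µM; nearly all actives have a fitted effect of over 25% in size.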 The method, boiled down: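 Each compound was tested at 15 concentrations on MDA-kb2 cells in the presence of 3.0uM nilutamide. Viability was measured by CellTiter-Fluor fluorescence after a 16 hr incubation at 37C in a CO2-free atmosphere.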

A short description of assay [3]: qHTS assay to identify small molecule agonists of the estrogen receptor beta (ER-beta) signaling pathway - cell viability counter screen (AID 1259380). Also: nearly all actives have a fitted effect of over 30% in size. The method, boiled down: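 Compounds dissolved in DMSO were pin-transferred onto ER-beta-UAS-bla HEK293T cells that had settled 6 hr, and exposure ran 16 hr at 37C. Following the reporter read, CellTiter-Glo luminescence after 30 min at room temperature indicated cytotoxicity.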

Assay [4] can be described thus: qHTS assay to identify small molecule antagonists of the estrogen receptor beta (ER-beta) signaling pathway - cell viability counter screen (AID 1259382).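 Also: HEK293T cells carrying ER-beta-UAS-bla reporter stimulated with estradiol; series mostly up to about 92 µM; nearly all actives have a fitted effect of over 55% in size.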 The method, boiled down:
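CellTiter-Glo ATP luminescence measured after the LiveBLAzer read in the same wells; ER-beta-UAS-bla HEK293T cells, 16 hr compound treatment with 1nM 17-beta-estradiol agonist at 37C, 5% CO2.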

Assay [5] can be described thus: qHTS assay to identify small molecule agonists or antagonists of the thyroid stimulating hormone receptor (TSHR) signaling pathway - wild type cell line counter screen (AID 1259384; calls by dose curve). An outline of the steps:
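Counter screen in untransfected Hek293: compounds (15-point titration, triplicate) plus phosphodiesterase inhibitor Ro20-1724 added after 18 h plating; 30 min RT. Intracellular cAMP via competitive d2/cryptate immunoassay, 1 h incubation.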

For assay [6], the target named is Thyrotropin receptor (Homo sapiens) (UniProt P16473). Nature of the assay: qHTS assay to identify small molecule antagonists of the thyroid stimulating hormone receptor (TSHR) signaling pathway (AID 1259385; calls by dose curve; also: nearly all actives have a fitted effect of over 20% in size). The method, boiled down: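 Antagonist mode: compound-treated TSHR-expressing HEK293 cells were stimulated with 1.5 ng/mL TSH (final) in presence of Ro20-1724 for 30 min at RT. HTRF cAMP detection after 1 h; each compound tested at 15 concentrations, triplicate.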

A short description of assay [7]: qHTS assay to identify small molecule agonists of the estrogen receptor alpha (ER-alpha) signaling pathway in the presence of an antagonist - cell viability counter screen (AID 1259386).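 Also: cells exposed to compounds for 22 h at 37 °C before the viability read; nearly all actives have a fitted effect of over 30% in size.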 Also: potency is read from the fitted curve at half-maximal effect. An outline of the steps: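 Using estrogen-depleted VM7Luc4E2 cells, the 15-concentration compound series was applied together with 10.0nM ICI-182,780 and incubated 22hr at 37C/5% CO2. Cell viability was then scored by CellTiter-Fluor.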

Assay [8] deals with Progesterone receptor (Homo sapiens) (UniProt P06401). Nature of the assay: qHTS assay to identify small molecule agonists of the progesterone receptor (PR) signaling pathway (AID 1346784; calls by dose curve; also: nearly all actives have a fitted effect of over 30% in size). The method, boiled down:
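Beta-lactamase reporter read-out: after 16 hr compound treatment at 37C and a further 2 hr at room temperature with LiveBLAzer B/G FRET substrate, fluorescence was measured in PR-UAS-bla HEK 293T cells grown in 2% charcoal-stripped serum.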

For assay [9] the target is unchanged. Nature of the assay: qHTS assay to identify small molecule antagonists of the progesterone receptor (PR) signaling pathway (AID 1346795; active = well fitted inhibition curve with a large enough effect in the signal ratio in the repeat runs, not every such curve was filed as active; the % refers to the signal ratio). An outline of the steps: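 Read-out is fluorescence from the LiveBLAzer B/G FRET substrate, cleaved by a UAS-controlled beta-lactamase in PR-UAS-bla HEK293T cells after 16 hr exposure to compound plus 1 nM promegestone (final), followed by 2 hr at room temperature.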

The nature of assay [10]: qHTS assay to identify small molecule antagonists of the progesterone receptor (PR) signaling pathway - cell viability counter screen (AID 1346798). Also: series mostly up to about 92 µM; nearly all actives have a fitted effect of over 50% in size. The method, boiled down: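 HEK293T PR-UAS-bla, 2% charcoal-stripped FBS; 4 hr pre-plate; cpd + R5020, 16 h 37C; LiveBLAzer read first; then CellTiter-Glo 30 min RT, luminescence.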
Assay [11] can be described thus: qHTS assay to identify small molecule agonists of the progesterone receptor (PR) signaling pathway - cell viability counter screen (AID 1346799; calls by dose curve; also: nearly all actives have a fitted effect of over 45% in size). The method, boiled down:
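Luminescence from CellTiter-Glo, added after the beta-lactamase FRET read in the same wells, gave cytotoxicity in PR-UAS-bla HEK293T cells treated with compounds for 16 hr at 37C.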

A short description of assay [12]: qHTS assay to identify small molecule agonists of the TGF-beta/Smad signaling pathway - cell viability counter screen (AID 1346829). Also: top concentration of the series differs between compounds; nearly all actives have a fitted effect of over 45% in size. The method, boiled down:
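Luminescence from CellTiter-Glo, read after a 30 min room-temperature incubation, gives cell viability of SBE-bla HEK 293T cells treated 5 hr with compounds at 37 C.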

The nature of assay [13]: qHTS assay to identify small molecule agonists of the TGF-beta/Smad signaling pathway (AID 1346859; active = well fitted activation curve with a large enough effect in the signal ratio in the repeat runs, not every such curve was filed as active; the % refers to the signal ratio; also: series mostly up to about 77 µM). The method, boiled down: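 SBE-bla HEK 293T, 4,000 cells/well, plated o/n; cpd in DMSO, 5 hr, 37 C/5% CO2; B/G FRET substrate 2 hr RT; ex 405, em 460/530 nm.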
The nature of assay [14]: qHTS assay to identify small molecule antagonists of the TGF-beta/Smad signaling pathway - cell viability counter screen (AID 1346824). Also: nearly all actives have a fitted effect of over 50% in size. The method, boiled down:
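Cytotoxicity counter-screen run in the same wells as the beta-lactamase Smad reporter read: CellTiter-Glo luminescence after 30 min at room temperature. HEK 293T SBE-bla cells had 5 hr compound exposure at 37 C with TGF-beta1 (0.25 ng/mL stock).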

Assay [15] has as its target Estrogen receptor (Homo sapiens) (UniProt P03372). Nature of the assay: qHTS assay to identify small molecule agonists of the estrogen receptor alpha (ER-alpha) signaling pathway in the presence of an antagonist (AID 1259383; calls by dose curve; also: top concentration of the series differs between compounds; nearly all actives have a fitted effect of over 15% in size). An outline of the steps: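 Luminescent ERE-luciferase reporter, VM7Luc4E2 cells (endogenous ER-alpha); 10.0nM ICI-182,780 final; 15-point compound titration; 22hr at 37C; ONE-Glo, 30min RT.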

The target in assay [16] is Thyrotropin-releasing hormone receptor (Homo sapiens) (UniProt P34981). Nature of the assay: qHTS assay to identify small molecule antagonists of the thyrotropin-releasing hormone receptor (TRHR) signaling pathway (AID 1346877; active = well fitted inhibition curve with a large enough effect in the repeat runs, not every such curve was filed as active; also: series mostly up to about 51 µM). An outline of the steps: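 Calcium signal in dye-loaded TRHR/HEK293 cells; compounds added 5 min before TRH (1 nM final); fluorescence monitored 3 min at 1 s steps.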

The target is the same in assay [17]. Nature of the assay: qHTS assay to identify small molecule agonists of the thyrotropin-releasing hormone receptor (TRHR) signaling pathway (AID 1346891; calls by dose curve; also: series mostly up to about 58 µM). An outline of the steps: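 Intracellular calcium rise, read as fluorescence every second for 3 min, served as the agonist signal in dye-loaded HEK293 cells expressing TRHR; each compound ran at 15 concentrations in triplicate.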

Chain of Thyrotropin receptor (Homo sapiens) (P16473 whole entry, looked up): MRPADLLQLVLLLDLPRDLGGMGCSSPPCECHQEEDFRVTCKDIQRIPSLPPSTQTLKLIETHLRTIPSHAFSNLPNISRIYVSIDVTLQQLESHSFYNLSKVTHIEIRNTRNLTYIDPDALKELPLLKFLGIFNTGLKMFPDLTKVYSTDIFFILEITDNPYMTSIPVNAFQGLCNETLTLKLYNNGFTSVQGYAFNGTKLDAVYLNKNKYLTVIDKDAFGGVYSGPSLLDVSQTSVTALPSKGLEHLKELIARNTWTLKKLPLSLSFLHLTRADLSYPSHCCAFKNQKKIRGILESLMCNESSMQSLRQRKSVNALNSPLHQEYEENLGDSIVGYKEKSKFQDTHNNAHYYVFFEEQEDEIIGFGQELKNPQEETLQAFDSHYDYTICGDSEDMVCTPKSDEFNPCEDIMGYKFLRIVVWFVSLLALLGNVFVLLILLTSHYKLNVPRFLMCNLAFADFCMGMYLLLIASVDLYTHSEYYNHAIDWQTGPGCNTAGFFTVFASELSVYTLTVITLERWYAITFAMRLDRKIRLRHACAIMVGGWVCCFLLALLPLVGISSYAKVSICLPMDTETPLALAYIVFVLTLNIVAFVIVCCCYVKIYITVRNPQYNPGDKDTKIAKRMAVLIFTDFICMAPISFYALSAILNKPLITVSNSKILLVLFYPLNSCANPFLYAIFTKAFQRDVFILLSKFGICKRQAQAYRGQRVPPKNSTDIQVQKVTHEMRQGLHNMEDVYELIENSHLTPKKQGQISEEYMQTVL
Chain of Progesterone receptor (Homo sapiens) (P06401 whole entry, looked up): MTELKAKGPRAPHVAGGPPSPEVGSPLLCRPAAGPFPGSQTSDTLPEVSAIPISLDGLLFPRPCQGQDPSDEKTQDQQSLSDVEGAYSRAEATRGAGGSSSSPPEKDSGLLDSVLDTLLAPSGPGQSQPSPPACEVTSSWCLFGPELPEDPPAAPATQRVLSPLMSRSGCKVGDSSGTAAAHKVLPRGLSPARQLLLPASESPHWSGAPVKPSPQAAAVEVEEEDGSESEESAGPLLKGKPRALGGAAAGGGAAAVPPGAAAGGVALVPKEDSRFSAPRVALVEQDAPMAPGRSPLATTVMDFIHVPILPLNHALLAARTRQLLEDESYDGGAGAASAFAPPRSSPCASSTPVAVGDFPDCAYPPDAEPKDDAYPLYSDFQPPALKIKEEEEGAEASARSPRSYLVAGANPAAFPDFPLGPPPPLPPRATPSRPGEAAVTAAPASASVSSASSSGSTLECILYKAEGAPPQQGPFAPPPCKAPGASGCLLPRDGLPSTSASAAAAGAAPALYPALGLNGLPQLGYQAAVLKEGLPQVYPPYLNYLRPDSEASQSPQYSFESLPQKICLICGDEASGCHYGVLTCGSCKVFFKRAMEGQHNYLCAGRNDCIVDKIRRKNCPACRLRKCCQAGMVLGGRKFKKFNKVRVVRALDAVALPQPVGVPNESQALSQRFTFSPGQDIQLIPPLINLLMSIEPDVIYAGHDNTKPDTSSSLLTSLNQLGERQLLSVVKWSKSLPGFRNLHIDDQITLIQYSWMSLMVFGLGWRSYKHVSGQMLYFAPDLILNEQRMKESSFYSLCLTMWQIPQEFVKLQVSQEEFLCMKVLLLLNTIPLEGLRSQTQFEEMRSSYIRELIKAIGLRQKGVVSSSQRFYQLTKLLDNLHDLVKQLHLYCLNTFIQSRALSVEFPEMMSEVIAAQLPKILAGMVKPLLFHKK
Chain of Estrogen receptor (Homo sapiens) (P03372 whole entry, looked up): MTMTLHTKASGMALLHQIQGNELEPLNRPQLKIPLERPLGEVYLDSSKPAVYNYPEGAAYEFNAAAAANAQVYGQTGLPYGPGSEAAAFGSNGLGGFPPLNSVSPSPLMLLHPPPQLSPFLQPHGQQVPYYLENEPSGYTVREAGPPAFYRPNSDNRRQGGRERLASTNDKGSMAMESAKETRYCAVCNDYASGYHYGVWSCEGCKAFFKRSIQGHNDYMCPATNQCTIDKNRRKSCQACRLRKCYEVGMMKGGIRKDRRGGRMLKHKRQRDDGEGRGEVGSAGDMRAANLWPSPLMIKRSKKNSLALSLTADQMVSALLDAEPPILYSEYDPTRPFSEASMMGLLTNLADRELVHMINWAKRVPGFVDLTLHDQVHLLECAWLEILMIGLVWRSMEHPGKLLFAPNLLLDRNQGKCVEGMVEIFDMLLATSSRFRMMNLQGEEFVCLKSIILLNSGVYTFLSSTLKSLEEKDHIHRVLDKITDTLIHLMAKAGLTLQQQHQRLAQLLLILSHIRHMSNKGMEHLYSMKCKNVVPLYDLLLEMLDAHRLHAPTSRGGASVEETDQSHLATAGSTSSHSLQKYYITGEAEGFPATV
Chain of Thyrotropin-releasing hormone receptor (Homo sapiens) (P34981 whole entry, looked up): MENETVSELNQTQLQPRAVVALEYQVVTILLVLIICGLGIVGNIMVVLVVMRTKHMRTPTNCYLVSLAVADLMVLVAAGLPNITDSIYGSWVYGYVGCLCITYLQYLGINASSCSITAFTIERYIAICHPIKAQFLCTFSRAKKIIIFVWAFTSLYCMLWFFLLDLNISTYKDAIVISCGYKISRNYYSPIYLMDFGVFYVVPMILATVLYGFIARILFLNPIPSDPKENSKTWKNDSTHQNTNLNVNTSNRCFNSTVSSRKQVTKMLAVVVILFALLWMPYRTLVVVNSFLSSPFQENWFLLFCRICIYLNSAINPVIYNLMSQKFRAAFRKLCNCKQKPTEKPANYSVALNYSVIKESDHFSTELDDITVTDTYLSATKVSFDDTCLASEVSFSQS

Turning to `CC(C)[C@H]1CC[C@@H](C)CC1=O`, the Potency entry in assay [1], in [2], in [3], in assay [7], in [8] and in assay [9] was “inactive” in each case. Besides, the Potency entry in assay [10] and in assay [11] was “inactive” in each case. Besides, the call in assay [4], in [5], in assay [6], in assay [12] and in assay [13] was inactive.

With `CC[N+](CC)(CC(=O)Nc1c(C)cccc1C)Cc1ccccc1` (tested in a mixture with another compound), the Potency result in [1], in assay [2], in assay [3], in assay [7], in assay [8] and in assay [9] was “inactive” throughout. The Potency result in assay [10] and in assay [11] was “inactive” each time. Moreover, the call in assay [4], in assay [6], in [14] and in assay [13] was inactive.

As to `CNCC(O)c1ccc(O)c(O)c1` (stereo not given), the Potency result in assay [1], in assay [2], in assay [3], in assay [8], in assay [9] and in [10] was “inactive” in each case. The Potency entry in [11] and in assay [17] was “inactive” throughout. Further, the result in [4], in [15], in assay [6], in assay [14], in assay [12] and in [13] was inactive. Also, the compound was called inactive in assay [16]. Further, the Potency in assay [7] was 29.8 µM (active).

In the case of `CC(C)(C)C(=O)c1ccccc1`, the Potency result in [1], in assay [2], in assay [3], in assay [7], in assay [8] and in assay [9] was “inactive” in each case. For the same compound, the Potency result in assay [10] and in assay [11] was “inactive” throughout. For the same compound, the compound was classed as inactive in assay [4], in assay [15], in assay [6], in assay [14], in assay [12] and in assay [13].

For the compound `CCN1C=CN(C)C1C` (stereo not given), the Potency entry in [1], in assay [2], in [3], in assay [7], in [8] and in [9] was “inactive” each time. Further, the Potency entry in assay [10], in [11] and in assay [17] was “inactive” each time. The compound was classed as inactive in assay [4], in [15], in [5], in assay [6], in [14] and in assay [12]. The compound was called inactive in [13] and in assay [16].

`O=C(O)CC(C(=O)O)S(=O)(=O)O` (stereo not given): in assay [1], the Potency is 30.6 µM (active). The Potency result in [2], in [3], in assay [7], in [8], in assay [9] and in assay [11] was “inactive” throughout. Besides, the Potency result in assay [17] was “inactive”. Also, the outcome in [15], in [6], in [14], in assay [13] and in assay [16] was inactive.

For the compound `Nc1ccn([C@@H]2O[C@H](CO)[C@@H](O)C2O)c(=O)n1` (stereo not given in full), the Potency result in assay [1], in assay [2], in [3], in assay [7], in [8] and in assay [9] was “inactive” each time. Also, the Potency result in [10], in assay [11] and in assay [17] was “inactive” in each case. Besides, the result in assay [4], in assay [15], in assay [14], in assay [12], in assay [13] and in assay [16] was inactive.
